Screening results (PubChem)
Shown are actives, neighbours in structure and some others; about 2.3% of the full set was active somewhere.
M1 ag = human M1 muscarinic receptor agonists, primary screen, Fluo-8 calcium fluorescence, CHO-K1 cells, HTS; Muscarinic acetylcholine receptor M1 (Homo sapiens), P11229; CHO-K1 hM1, agonist mode; 0% DMSO, 100% acetylcholine EC100; activation, % at 3 µM; AID 588814, 2011; 360,000 compounds, 0.33% hits;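 active means activation above the run's mean compound activation plus 3 SD, cut at about 16% in these data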;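 further: peak over basal fluorescence ratio within a 140 s kinetic read after compound addition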
Target sequence (P11229 whole entry, looked up): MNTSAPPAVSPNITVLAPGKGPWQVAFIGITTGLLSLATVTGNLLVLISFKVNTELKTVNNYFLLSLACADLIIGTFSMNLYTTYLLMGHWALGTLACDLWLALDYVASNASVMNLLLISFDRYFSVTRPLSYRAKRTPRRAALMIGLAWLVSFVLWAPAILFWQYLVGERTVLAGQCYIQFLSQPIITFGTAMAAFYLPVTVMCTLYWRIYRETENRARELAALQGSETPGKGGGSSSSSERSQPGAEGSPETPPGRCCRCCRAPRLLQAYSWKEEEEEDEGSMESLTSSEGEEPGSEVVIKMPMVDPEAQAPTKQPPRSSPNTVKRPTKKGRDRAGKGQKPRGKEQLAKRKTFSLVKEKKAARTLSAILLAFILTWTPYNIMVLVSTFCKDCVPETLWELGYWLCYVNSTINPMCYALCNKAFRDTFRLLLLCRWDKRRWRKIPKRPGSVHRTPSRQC
CHRM1 PAM = human M1 muscarinic receptor positive allosteric modulators, primary screen, CHO-K1 cells, Fluo-8 calcium fluorescence, 1536-well; 360,000 compounds, 0.088% hits; CHO-K1 hM1, ACh EC20; 0% = ACh EC20, 100% = maximal ACh; activation, % at 3 µM; in the data active means activation above about 19%, passing the limit was not always enough
CHO-K1 Ca ag = counter-screen for M1 agonists: effect in parental CHO-K1 cells | Fluo-8 calcium fluorescence; scaled to maximal ATP response, vehicle zero | activation, % at 3 µM | 360,000 compounds, 0.48% hits | AID 602248, 2012; in the data active means activation above about 15%;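 further: untransfected CHO-K1 host cells lacking M1 receptor as counterscreen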
CHO-K1 Ca antag = M1 antagonist counterscreen hit in parental CHO-K1 cells; ATP-induced calcium, Fluo-8 fluorescence; inhibition, % at 3 µM; 360,000 compounds, 0.6% hits; AID 602250;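 active means inhibition above a per-plate cutoff, the plate's mean sample inhibition plus 3 SD, cut at about 24% in these data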;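 further: 0% = DMSO plus EC80 ATP and 100% = DMSO alone without ATP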
CHO-K1 Ca PAM = nonselective calcium activators in parental CHO-K1 cells, primary screen, counter-screen for M1 PAM project, cell-based, Fluo-8 calcium fluorescence, full deck, 1536-well. ATP EC20; 0% at ATP EC20, 100% at ATP max. 360,000 compounds, 0.02% hits. activation, % at 3 µM. AID 602247, 2012;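 active means activation above the run cutoff, the mean activation of all test compounds plus 3 SD, cut at about 40% in these data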;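 further: peak over basal fluorescence ratio in a 140 s read after ATP addition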
M1 antag = human M1 muscarinic receptor antagonists, primary screen, CHO-K1 cells, Fluo-8 calcium fluorescence, 1536-well. AID 588852, 2011. 360,000 compounds, 1.3% hits. Muscarinic acetylcholine receptor M1 (Homo sapiens), P11229. CHO-K1 hM1, ACh EC80 antagonist. inhibition, % at 3 µM;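 active means percent inhibition above its own plate's cutoff, namely the mean of that plate's compound wells plus 3 SD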;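 further: peak over basal fluorescence ratio during 140 s after agonist addition; 0% = ACh EC80 plus DMSO and 100% = DMSO alone without agonist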
The depositor's hits bear a star.

SMILES	M1 ag	CHRM1 PAM	CHO-K1 Ca ag	CHO-K1 Ca antag	CHO-K1 Ca PAM	M1 antag
COc1ccc2c(c1)-c1c(sn(-c3ccc(OC)c(OC)c3)c1=S)C(C)(C)N2	-6	-17	0	-10	19	27*
CC(=O)c1cccc(-c2ccnc3c2CC(C(=O)Nc2cccc(C(F)(F)F)c2)O3)c1 (stereo not drawn)	-1	-9	4	-1	4	-2
CN(CCCC(=O)N1CCCC(C(N)=O)C1)S(=O)(=O)c1ccc(F)cc1 (stereo not drawn)	-5	11	2	-17	10	-13
Cc1csc(=O)n1CC(=O)OCC(=O)Nc1cc(Cl)ccc1[N+](=O)[O-]	1	14	2	6	1	-10
O=C(CC1CCCCC1)NCCS(=O)(=O)N1CCN(c2ccccc2)CC1	-1	10	1	-9	20	-12
Cn1c(=O)oc2cc(S(=O)(=O)N3CCCC(C(=O)NCc4ccc5c(c4)OCO5)C3)ccc21 (stereo not drawn)	-3	9	0	-10	16	-13
c1ccc(-c2nnsc2Sc2ccccn2)cc1	-14	-9	3	-6	22	2
COc1ccccc1C(=O)NNC(=S)NC(=O)c1sc2ccccc2c1Cl	22*	-5	12	-3	16	0
O=C(NOCc1ccccc1)c1ccc(Cl)cc1	-7	-22	0	-13	7	41*
CC(CN1CCCCC1)OC(=O)c1cccc(F)c1 (stereo not drawn)	-7	8	0	-11	17	-14
C/C(=N\NC(=O)c1ccc(CSc2cccc3cccnc23)cc1)C1CCCCC1	52*	-2	0	4	-8	-5
CN(c1cc(Cl)c2c(c1)OCO2)c1cc2c(c3c1ccn3C)C1CCC2C1 (stereo not drawn)	-6	-3	0	27*	3	4
CC(C)(C#CCN1CCCCC1)OCCOC(c1ccccc1)c1ccccc1	-9	-26	0	-10	8	99*
O=C(Nc1ccncc1)Nc1cccc(Cl)c1	5	-10	14	3	2	18
CCOC(=O)N1CCC(NCCNC(=O)c2ccc(Cl)cc2)CC1	22*	-2	1	-4	3	7
OCC1(Cc2cccc(C(F)(F)F)c2)CCN(Cc2cc(F)cc(F)c2)CC1	-6	0	2	-9	6	-1
O=c1c2ccccc2sc2ccc(C#CC3(O)CCCCC3)cc12	-7	-5	0	-9	2	5
Cc1cc(C)c2c(CN3CCN(CCO)CC3)cc(=O)oc2c1	-7	-7	-1	29*	-7	7
CC1CCCN(CCCNC(=O)c2ccc(CS(=O)(=O)c3c(Cl)cccc3Cl)o2)C1 (stereo not drawn)	-5	-21	1	-10	3	57*
COc1ccc(CCNC(=O)C(=O)NCC2CCCN2S(=O)(=O)c2ccccc2)cc1OC (stereo not drawn)	-1	-5	9	7	8	24
CC(=O)c1ccc(S(=O)(=O)N2CCN(C(=O)c3ccc(COc4ccccc4)o3)CC2)cc1	-2	-12	9	2	-15	18
COc1ccc(NC(=O)CC2(CC(=O)O)CCCC2)cn1	-1	3	3	5	3	0
COc1ccc(NC(=O)c2cccc(N3C(=O)C4C5C=CC(C6CC56)C4C3=O)c2)c(OC)c1 (stereo not drawn)	5	-4	18*	-3	16	1
Cc1noc(C)c1CCC(=O)NC1CCCN(Cc2ccc(Cl)cc2)C1 (stereo not drawn)	-8	-16	-1	15	-30	36*
COc1cccc(CN2CCN(C(c3ccccc3)c3ccccc3)CC2)c1O	-8	-29	0	-13	25	91*
SMILES	M1 ag	CHRM1 PAM	CHO-K1 Ca ag	CHO-K1 Ca antag	CHO-K1 Ca PAM	M1 antag
C=CCn1c(O)c(C(CC)=NCc2cccnc2)c(=O)[nH]c1=O	-1	11	0	25*	-5	-1
NC(=O)CC(NC(=O)c1cccc(Br)c1)c1ccc(NC2CCN(Cc3ccccc3)CC2)c([N+](=O)[O-])c1 (stereo not drawn)	-11	-26	1	-14	11	46*
CCOc1cccc(OCCOCCN(C)Cc2ccccc2)c1	-5	-9	1	-4	23	31*
CCN=C1SC(CC(=O)Nc2ccc3c(c2)OCO3)C(=O)N1CC (stereo not drawn)	1	-19	6	23	-3	28*
Cc1ccc([C@H]2C[C@H](n3cc(C4CC4)nn3)[C@@H](O)CN2C(=O)C2CCCCC2)cc1	-2	6	1	-15	11	-11
C[C@H]1CN=C(N(C)C)N1CC1CCCC1	12	-4	1	-10	10	4
COc1cc(S(=O)(=O)N2CCN(C)CC2)c(OC)cc1Cl	-2	12	0	24*	-7	-2
CCOC(=O)C1CCCN(Cc2nc(N)nc(Nc3ccc(Cl)cc3)n2)C1 (stereo not drawn)	37*	3	0	16	-2	-33
Nc1nc(Nc2ccccc2F)sc1C(=O)c1ccccc1	17*	11	10	-21	13	-3
COc1cc(N2C(=O)c3ccccc3C2=O)c(Cl)cc1C(=O)OCC(=O)NCc1ccco1	-5	-6	0	28*	-9	-29
Cc1ccc2nc(-c3cccc(Br)c3)c(Cc3ccccc3)n2c1	0	10	1	-11	9	-31
COCCn1c(CN2CCN(c3ccccc3)CC2)nc2c1c(=O)n(C)c(=O)n2C	-5	-13	0	-9	0	33*
COc1ccc(S(=O)(=O)NCCc2ccccc2)cc1	0	-9	0	-1	0	29*
COC[C@@H]1CCCN1[C@@H]1CS(=O)(=O)N[C@H]1COCc1ccccc1	-7	4	1	5	18	-4
Cc1ccc(Nc2nc(-c3c(C)nc4ncccn34)cs2)cc1	-4	5	5	-13	23	-9
CC(C)(C)S(=O)(=O)N1C[C@@H]2C(=CC[C@H]3C(=O)N(c4ccccc4)C(=O)[C@@H]23)[C@@H]1CCO	-4	7	0	-3	4	-21
Nc1nc2ccccc2n1S(=O)(=O)c1ccc(Cl)cc1	-11	-34	0	3	-4	79*
COc1ccc(CNC(=O)C(=O)NCC2OCCCN2S(=O)(=O)c2cccs2)cc1 (stereo not drawn)	-3	8	0	-3	6	-10
COCCN(CCOC)CC(O)COC(c1ccccc1)c1ccccc1 (stereo not drawn)	-16	-2	1	1	22	-12
CCCCOc1ccc(C(=O)N2CCC(C)CC2)cc1	-4	7	0	-2	9	0
